A short description of assay [1]: inhibitors of TNFa-induced NFkB p65 translocation, primary screen, imaging, HUVEC, MLSMR starter and 10KST1 sets (AID 438;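 active means inhibition above 20% together with a positive visual image hit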;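 further: compound added about 3h40 before a 20 min TNFalpha stimulation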;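 on inhibition: signal is the nuclear over cytoplasmic p65 intensity ratio per well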). The following applies: HUVEC TNFa-induced p65 nuclear translocation; cell count: measured here: nuclei count (cytotoxicity indicator), at 2.08 µM; inhibition: at 2 µM, stronger effect = higher value, 0% TNFa-plus-vehicle, 100% no-TNFa wells.
A short description of assay [2]: reduction of polyQ htt aggregates in cells – imaging, exon1htt(103Q)mCFP cells, high-content imaging, primary screen (AID 483;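 active means visual image review flags a hit and inhibition of aggregation exceeds 20%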;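 further: compound exposure lasted 3 days before fixation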;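 on nuclei count: percent of the per-plate median nuclei count of sample wells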). The following applies: exon1htt(103Q)mCFP cell line, aggregate imaging, at 2 µM; inhibition of aggregation: stronger effect = higher value; nuclei count: measured here: cell count, toxicity.
Assay [3] can be described thus: endothelial E-selectin expression blockers – imaging, HUVEC, immunofluorescence, MLSMR starter and 10KST1 sets, primary screen (AID 487;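 active means visually confirmed hit in the image check and inhibition above 20%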;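 on inhibition: signal is fraction of cell area covered by stained E-selectin grains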;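 on nuclei count: 100% = median nuclei count of all wells on the same plate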). As to conditions: HUVEC TNFalpha-induced E-selectin immunofluorescence imaging, at 2 µM; inhibition: stronger effect = higher value; nuclei count: measured here: cell number, toxicity.
For assay [4], the target named is Voltage-gated potassium channel subunit beta-2 (Rattus norvegicus) (UniProt P62483). Description: inhibitors of rat Kvbeta2 reductase activity – biochemical, NADPH fluorescence, primary screen (AID 622;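 active means fluorescence slope higher than the sample average by over 3 SD, cut at about -0.22 in these data, passing the limit was not always enough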;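 further: slope of raw intensity against log time taken from 70 to 1610 s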). As to conditions: recombinant KvBeta, 4-cyanobenzaldehyde reduction, at 10 µM, stronger effect = higher value.
The target is the same in assay [5]. The experiment in a line: enhancers of rat Kvbeta2 NADPH turnover – biochemical, NADPH fluorescence, primary screen (AID 623;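 active means NADPH fluorescence slope more negative than the mean of all samples by about 3 SD, 99.7% confidence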;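 further: fluorescence intensity change per second fitted from 20 to 320 s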). As to conditions: Recombinant KvBeta, NADPH fluorescence decrease slope, 10 min; at 10 µM; stronger effect = lower value.
The target in assay [6] is Alpha-2C adrenergic receptor (Homo sapiens) (UniProt P18825). The experiment in a line: compounds altering alpha2C-coupled GIRK flux – cell-based, HEK293 alpha2C/GIRK1/2, thallium flux, primary screen (AID 624;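 active means fluorescence slope after compound addition differing from the mean of all screened samples at 99.7% confidence, in either direction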;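 further: slope of fluorescence ratio to pre-addition baseline per second over 15 to 24 s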). The following applies: thallium flux BTC fluorescence, at 10 µM, actives lie on both sides.
Assay [7] is described as follows: blockers of RIG-like receptor reporter activation – cell-based, Sendai virus stimulus, luciferase, 10K MLSCN set, TLR/RLR signaling modifier project, primary screen (AID 602276;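 active means inhibition at or above 50% at 10 µM; inactive means inhibition below 50%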;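 further: firefly luciferase from ISG56 promoter only with Renilla not read in this screen; 0% = Sendai virus plus DMSO and 100% = medium plus DMSO without virus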). As to conditions: HEK293 RL24 IRF3 luciferase reporter, at 10 µM, stronger effect = higher value. A general note: Reporter assays use an easily measured gene product as a stand-in for the process of interest.

Assay [8] in a line: TLR3 IRF3 reporter activation blockers – cell-based, poly I:C stimulus, luciferase, 10K MLSCN set, primary screen (AID 602277). As to conditions: HEK293-TLR3 RL24 IRF3 luciferase reporter, at 10 µM, stronger effect = higher value.

Activity calls are given as the source filed them.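 How the source made its calls, unless noted: active means inhibition of the reporter signal at or above 50%; inactive means inhibition below 50%.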

Alpha-2C adrenergic receptor (Homo sapiens), sequence (P18825 whole entry, looked up): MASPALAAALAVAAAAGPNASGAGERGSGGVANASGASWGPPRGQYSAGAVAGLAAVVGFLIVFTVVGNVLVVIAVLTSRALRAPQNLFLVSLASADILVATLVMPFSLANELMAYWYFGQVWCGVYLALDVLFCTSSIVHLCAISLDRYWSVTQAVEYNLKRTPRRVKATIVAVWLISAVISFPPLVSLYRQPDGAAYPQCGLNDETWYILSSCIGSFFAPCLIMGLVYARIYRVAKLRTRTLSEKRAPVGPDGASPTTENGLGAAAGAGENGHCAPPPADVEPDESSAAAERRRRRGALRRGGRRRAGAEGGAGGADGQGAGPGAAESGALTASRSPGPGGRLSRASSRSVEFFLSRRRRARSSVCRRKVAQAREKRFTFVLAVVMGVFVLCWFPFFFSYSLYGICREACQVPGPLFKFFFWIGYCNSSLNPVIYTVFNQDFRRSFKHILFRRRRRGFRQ
Voltage-gated potassium channel subunit beta-2 (Rattus norvegicus), sequence (P62483 whole entry, looked up): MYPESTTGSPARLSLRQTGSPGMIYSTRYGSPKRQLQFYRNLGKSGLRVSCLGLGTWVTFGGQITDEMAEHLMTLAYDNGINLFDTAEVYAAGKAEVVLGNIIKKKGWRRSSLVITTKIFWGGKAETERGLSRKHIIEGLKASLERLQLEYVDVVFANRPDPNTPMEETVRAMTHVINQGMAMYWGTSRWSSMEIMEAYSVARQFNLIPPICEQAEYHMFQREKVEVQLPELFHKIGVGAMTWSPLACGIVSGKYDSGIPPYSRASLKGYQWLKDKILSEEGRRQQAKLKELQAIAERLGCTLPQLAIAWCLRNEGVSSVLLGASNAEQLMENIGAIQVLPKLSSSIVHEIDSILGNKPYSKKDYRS

For the compound `CCOc1ccccc1C(=O)Nc1nnc(CC)s1`, in assay [1], the cell count stood at 537. The inhibition (usually the drop in the measured response relative to a control, in per cent) in assay [1] is -12% (inactive); in assay [3], -6.2% (inactive); in assay [7], -6.19% (inactive); in assay [8], -13.4% (inactive). The inhibition of aggregation in assay [2] was 12.2% (inactive). Moreover, the nuclei count in assay [2] turned out to be 59.9%; in assay [3], 88%. In addition, the fluorescence slope in assay [4] was -0.428 (inactive). The NADPH fluorescence slope in assay [5] was -2.5e-05 (inactive). Besides, in assay [6], the slope was 0.00564 (inactive).
On to `CS(=O)(=O)NCC(c1cccnc1)N1CCN(c2ccc(F)cc2)CC1` (centres undefined), for which, in assay [1], the cell count was found to be 250. Moreover, the inhibition in assay [1] was -10.2% (inactive); in assay [3] it was 27.3% (inactive); in assay [7], -3.05% (inactive); in assay [8] it was 1.56% (inactive). Moreover, the inhibition of aggregation in assay [2] was 15.1% (inactive). Moreover, the nuclei count in assay [2] worked out at 33.8%; in assay [3] it was 72.4%. In addition, the fluorescence slope in assay [4] was -0.34 (inactive). Further, the NADPH fluorescence slope in assay [5] is -4.2e-05 (inactive). Besides, the slope in assay [6] is 0.00483 (inactive).
For the compound `O=C(Nc1cccc(F)c1)C1C2C=CC3(CN(CCCN4CCOCC4)C(=O)C13)O2` (centres undefined), the cell count in assay [1] was 661. Besides, the inhibition was -5.5% (inactive) in assay [1], -75.2% (inactive) in assay [3], -14.3% (inactive) in assay [7] and 12.3% (inactive) in assay [8]. Besides, the inhibition of aggregation in assay [2] is -27.1% (inactive). Also, the nuclei count in assay [2] was determined as 118%; in assay [3] it was 116%. Also, the fluorescence slope in assay [4] is -0.548 (inactive). Besides, in assay [5], the NADPH fluorescence slope is -3.3e-05 (inactive). For the same compound, the slope in assay [6] is 0.00626 (inactive).
Take `O=C(NC1CCCC1)C1CCCN(S(=O)(=O)c2cccc3cccnc23)C1` (centres undefined): the cell count in assay [1] is 617. The inhibition in assay [1] was 6.6% (inactive); in assay [3] it was -68.3% (inactive); in assay [7], -0.271% (inactive); in assay [8] it was 28.5% (inactive). Besides, the inhibition of aggregation in assay [2] is 3.4% (inactive). The nuclei count was determined as 107% in assay [2] and 132% in assay [3]. Further, the fluorescence slope in assay [4] is -0.594 (inactive). Moreover, the NADPH fluorescence slope in assay [5] was -3.8e-05 (inactive). The slope in assay [6] was 0.00653 (inactive).
For `CSc1nc(C)cc(Oc2ccc(=O)n(C)n2)n1`, the cell count in assay [1] turned out to be 380. Moreover, the inhibition in assay [1] was -0.7% (inactive); in assay [3], -30.2% (inactive); in assay [7] it was 1.26% (inactive); in assay [8], 22.5% (inactive). Also, the inhibition of aggregation in assay [2] was 1.1% (inactive). For the same compound, the nuclei count turned out to be 101% in assay [2] and 109% in assay [3]. Further, in assay [4], the fluorescence slope was -0.478 (inactive). In addition, in assay [5], the NADPH fluorescence slope is -4.2e-06 (inactive). In addition, the slope in assay [6] was 0.00506 (inactive).
For the compound `Cc1ccc2nc(NC(=O)C3CCCN(S(=O)(=O)c4cccc5nonc45)C3)sc2c1` (centres undefined), the cell count in assay [1] is 266. Also, the inhibition in assay [1] is -13.5% (inactive); in assay [3], -3.1% (inactive); in assay [7] it was 14.7% (inactive); in assay [8], -5.96% (inactive). Also, the inhibition of aggregation in assay [2] is 9.4% (inactive). Further, the nuclei count was found to be 91% in assay [2] and 70.9% in assay [3]. For the same compound, the fluorescence slope in assay [4] is -0.304 (inactive). The NADPH fluorescence slope in assay [5] was 2.8e-06 (inactive). Moreover, the slope in assay [6] is 0.00386 (inactive).
Take `O=C1c2ccccc2C(=O)N1C/C=C/c1ccccc1`: the cell count in assay [1] stood at 320. For the same compound, the inhibition was 6.3% (inactive) in assay [1], -3.5% (inactive) in assay [3], 21.6% (inactive) in assay [7] and 25.4% (inactive) in assay [8]. Further, the inhibition of aggregation in assay [2] is -5.9% (inactive). The nuclei count in assay [2] turned out to be 98.3%; in assay [3] it was 112%. In addition, the fluorescence slope in assay [4] was -0.495 (inactive). Besides, the NADPH fluorescence slope in assay [5] is -5.2e-05 (inactive). Also, the slope in assay [6] is 0.0051 (inactive).
In the case of `CCOC(=O)c1ccccc1NC1c2ccccc2C(=O)N1C1CCN(C(=O)OCC)CC1` (centres undefined), the cell count in assay [1] stood at 548. Further, the inhibition in assay [1] is -9.7% (inactive); in assay [3] it was -10.1% (inactive); in assay [7], 14.7% (inactive); in assay [8] it was 38.1% (inactive). In assay [2], the inhibition of aggregation was -12% (inactive). Besides, the nuclei count turned out to be 65.3% in assay [2] and 109% in assay [3]. Also, the fluorescence slope in assay [4] was -0.463 (inactive). Besides, in assay [5], the NADPH fluorescence slope was -3.3e-05 (inactive). Further, the slope in assay [6] was 0.00667 (inactive).
In the case of `CCOC(=O)C1CCCN(CCC(C)c2ccccc2)C1` (centres undefined), the cell count in assay [1] turned out to be 469. In addition, the inhibition in assay [1] was -2.7% (inactive); in assay [3], 25% (inactive); in assay [7] it was 14.2% (inactive); in assay [8], 29.6% (inactive). In addition, the inhibition of aggregation in assay [2] was 2.6% (inactive). Also, the nuclei count in assay [2] is 92.9%; in assay [3] it was 76.3%. Further, the fluorescence slope in assay [4] was -0.612 (inactive). The NADPH fluorescence slope in assay [5] is -4.1e-05 (inactive). Also, in assay [6], the slope was 0.00315 (inactive).
Take `O=C(Oc1ccccc1)c1cccc(COC(=O)c2cnccn2)c1`: in assay [1], the cell count was 385. The inhibition was -1.6% (inactive) in assay [1], 20.7% (inactive) in assay [3], 5.8% (inactive) in assay [7] and 3.65% (inactive) in assay [8]. For the same compound, the inhibition of aggregation in assay [2] is 7.9% (inactive). Moreover, the nuclei count in assay [2] came out at 103%; in assay [3], 105%. Moreover, in assay [4], the fluorescence slope is -0.425 (inactive). In addition, the NADPH fluorescence slope in assay [5] is -5.1e-05 (inactive). Further, the slope in assay [6] was 0.00507 (inactive).
For `O=C(CSc1oc(-c2ccco2)nc1S(=O)(=O)c1ccccc1)NCC1CCCO1` (centres undefined), in assay [1], the cell count is 497. In addition, the inhibition in assay [1] was -13.9% (inactive); in assay [3] it was -95% (inactive); in assay [7], 9.95% (inactive); in assay [8], 20.2% (inactive). Besides, the inhibition of aggregation in assay [2] is 7.5% (inactive). Besides, the nuclei count in assay [2] amounted to 98.6%; in assay [3], 174%. Moreover, the fluorescence slope in assay [4] was -0.492 (inactive). For the same compound, the NADPH fluorescence slope in assay [5] was -4.8e-05 (inactive). Moreover, in assay [6], the slope was 0.00481 (inactive).
For the compound `Cc1cccc(OCC(=O)N2CCN(C(=O)Cc3ccccc3)CC2)c1`, the cell count in assay [1] came to 264. Besides, the inhibition in assay [1] is -5.5% (inactive); in assay [3], -34.1% (inactive); in assay [7], 5.28% (inactive); in assay [8], 16.6% (inactive). Moreover, the inhibition of aggregation in assay [2] was 15.8% (inactive). In addition, the nuclei count in assay [2] stood at 85.9%; in assay [3], 111%. For the same compound, the fluorescence slope in assay [4] was -0.502 (inactive). The NADPH fluorescence slope in assay [5] is -4.5e-05 (inactive). For the same compound, the slope in assay [6] was 0.00476 (inactive).
For the compound `CC(=O)NC(CCS(C)(=O)=O)C(=O)Nc1cc(C)on1` (centres undefined), the cell count in assay [1] was found to be 676. Besides, the inhibition in assay [1] is -2.9% (inactive); in assay [3], -36.9% (inactive); in assay [7] it was 25.9% (inactive); in assay [8], 7.35% (inactive). Moreover, the inhibition of aggregation in assay [2] is 26.2% (inactive). Moreover, the results for the nuclei count in assay [2] and in assay [3] were 62.5% and 114%, respectively. In addition, the fluorescence slope in assay [4] is -0.533 (inactive). For the same compound, in assay [5], the NADPH fluorescence slope is 2.6e-05 (inactive). Moreover, the slope in assay [6] was 0.00682 (inactive).
Consider `CC(CCc1ccccc1)NC(=O)CSc1nc(N)cc(N)n1` (centres undefined), for which the cell count in assay [1] stood at 253. The inhibition is -6% (inactive) in assay [1], -41.5% (inactive) in assay [3], 8.76% (inactive) in assay [7] and 10.6% (inactive) in assay [8]. In addition, in assay [2], the inhibition of aggregation was -23.7% (inactive). Moreover, the nuclei count in assay [2] came to 10.8%; in assay [3], 99.2%. The fluorescence slope in assay [4] is -0.483 (inactive). The NADPH fluorescence slope in assay [5] is -4.4e-05 (inactive). Further, the slope in assay [6] is 0.00545 (inactive).
